From PubChem BioAssay (NCI)
About 79,000 compounds went through this panel and 15% of them were active in at least one assay; those are over-represented in the sample as a whole. Calls of active or inactive are those of the source. No stated cut-off is given here; in the data, active means growth inhibition above about 70%; inactive means the rest.

Columns and labels:
[1] = NCI Yeast Anticancer Drug Screen. Data for the rad50 strain (AID 155);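 further: 0% = growth of vehicle-only cultures of the same strain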; conditions: S. cerevisiae rad50 strain growth inhibition; at 50.0 µM; stronger effect = higher value
Summary of the method: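 DNA repair mutant yeast, compound exposure, growth read-out; inhibition is taken relative to vehicle.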

[2] = NCI Yeast Anticancer Drug Screen. Data for the mec2-1 strain (AID 157); conditions: S. cerevisiae mec2-1 strain, at 50.0 µM, stronger effect = higher value
Summary of the method: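 mec2-1 yeast strain, carrying an alteration in DNA damage repair or cell cycle control, was exposed to compounds; growth inhibition was measured relative to vehicle-treated controls.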

[3] = NCI Yeast Anticancer Drug Screen. Data for the sgs1 mgt1 strain (AID 161);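 further: 0% = growth of cultures given vehicle only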; conditions: S. cerevisiae sgs1 mgt1 strain, at 50.0 µM, stronger effect = higher value
Summary of the method: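 This yeast growth screen uses a strain with defined DNA-repair lesions; compound-treated growth is compared with vehicle-treated growth.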

[4] = NCI Yeast Anticancer Drug Screen. Data for the cln2 rad14 strain (AID 165);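 further: 0% = growth equal to vehicle treated cultures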; conditions: S. cerevisiae cln2 rad14 strain, at 50.0 µM, stronger effect = higher value
Summary of the method: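 Yeast carrying cln2 and rad14 alterations (cell cycle control and DNA damage repair) were exposed to compounds. Growth inhibition was measured against vehicle-treated controls.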

[5] = NCI Yeast Anticancer Drug Screen. Data for the bub3 strain (AID 167); conditions: S. cerevisiae bub3 mutant strain, at 50.0 µM, stronger effect = higher value
Summary of the method: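 In this screen, a yeast mutant lacking normal mitotic checkpoint function is challenged with compound. Relative growth versus vehicle gives the inhibition value.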

[6] = NCI Yeast Anticancer Drug Screen. Data for the mlh1 rad18 strain (AID 175); conditions: S. cerevisiae mlh1 rad18 strain growth inhibition; at 50.0 µM; stronger effect = higher value
Summary of the method: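 Growth inhibition of the yeast strain was measured after compound exposure and expressed relative to vehicle-treated controls. The strain carries defined defects in DNA damage repair.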

Measured: growth inhibition

CC(=O)N(C)c1cccc2ccccc12
inactive: [1] 17.9% | [2] -1.35% | [3] 9.85% | [4] -4.65% | [5] 6.75% | [6] 5.2%

CCC(CC)C(=O)NCC(=O)NO
inactive: [1] 2.25% | [2] 2.85% | [3] 1% | [4] -36% | [5] 0.6% | [6] 9.15%

Cc1ccc(NC(=O)CC(=O)n2nc(-c3ccccc3)c(N=Nc3ccc(Cl)cc3)c2-c2ccccc2)cc1
inactive: [1] 9.95% | [2] 4% | [3] 13.9% | [4] 22.7% | [5] 46% | [6] 37.7%

CCC(C)CNCCO (configuration not stated)
inactive: [1] 24.6% | [2] -7.1% | [3] 5.7% | [4] 0.35% | [5] -6.25% | [6] 11.3%

FC(F)(F)c1cccc(C2SCc3nc4ccccc4n32)c1 (configuration not stated)
inactive: [1] -16.4% | [2] 6.6% | [3] 7.1% | [4] 0.45% | [5] 23.9% | [6] 21.7%

NC(=O)C12CC3CC(CC(Br)(C3)C1)C2
inactive: [1] -7.9% | [2] -6.85% | [3] -8.25% | [4] 16.2% | [5] 2.5% | [6] -7.1%

O=C(CO)CC(=O)C(=O)Nc1ccccc1
inactive: [1] -10.8% | [2] -22.9% | [3] 1.5% | [4] 10.6% | [5] -4.15% | [6] -9.9%

CCSCCOC(=S)Nc1ccccc1
inactive: [1] -6.25% | [2] -8.05% | [3] -4.9% | [4] 0.7% | [5] 4.25% | [6] 7.1%

CCOC1(OCC)C([N+](=O)[O-])=CC(=[N+]([O-])O)C=C1[N+](=O)[O-]
inactive: [1] 3.8% | [2] -4.1% | [3] -7.15% | [4] 3.75% | [5] -8.8% | [6] -21.2%

CN(C)c1ccc(N=C2C=CC(=C(C#N)C#N)c3ccccc32)cc1
inactive: [1] -24% | [2] -6.05% | [3] -14.2% | [4] -34% | [5] -20.9% | [6] -50%

N#CCCC(=O)c1ccccc1
inactive: [1] -1.5% | [2] -19.1% | [3] -1.15% | [4] -2.65% | [5] 5.15% | [6] 16.9%

O=C(CC/C=C(/CS(=O)(=O)c1ccccc1)S(=O)(=O)c1ccccc1)c1ccccc1
inactive: [1] 20.3% | [2] -15.1% | [3] -5.75% | [4] -24.1% | [5] -6.15% | [6] 13.4%

CCCCCCCCCCCCCCCCCCCCCCCC
inactive: [1] 0.1% | [2] 2.3% | [3] 18.7% | [4] -53% | [5] 21.7% | [6] -13.2%

O=C1C2C(C(=O)N1c1ccccc1)C1(c3cccnc3)NC(=O)C2(Cc2cccnc2)c2ccccc21 (configuration not stated)
inactive: [1] 12.6% | [2] -5.85% | [3] 8.95% | [4] 19.7% | [5] -1.55% | [6] 13.5%

Clc1ccccc1CSc1cc(SCc2ccccc2Cl)nc(SCc2ccccc2Cl)n1
inactive: [1] -8% | [2] -2.75% | [3] -2.25% | [4] 23.3% | [5] -7.3% | [6] 22%

COC(=O)C12C3C4C1C1C2C3C41C(=O)N(C(C)C)C(C)C (configuration not stated)
inactive: [1] 7.75% | [2] -1.45% | [3] -3.4% | [4] -3.55% | [5] 3.5% | [6] -14%

CC(NNC(=S)N1CCCCCC1)c1cccc[n+]1[O-] (configuration not stated)
active: [1] 97.4% | [3] 96.5% | [4] 97.6%
inactive: [2] 8.3% | [5] 14.3% | [6] 33.6%

CCCCCCCCCCCCCCCC/C(C)=C\C(=O)OC
inactive: [1] 3.8% | [2] 20.3% | [3] 22.9% | [4] -0.9% | [5] 28.9% | [6] 16.1%

CCOc1ccc(/C=N/O)cc1OCC
inactive: [1] -0.3% | [2] -10.1% | [3] -10.2% | [4] -25.6% | [5] -2.1% | [6] -2.6%

O=[N+]([O-])c1ccccc1-c1ccccc1CO
inactive: [1] -22% | [2] -19.2% | [3] -41.4% | [4] -23.4% | [5] -18.4% | [6] -28.9%

CCCCCCCCSCCCC(=O)O
inactive: [1] -16.9% | [2] -22.8% | [3] -10.8% | [4] -11.3% | [5] -27.7% | [6] -29.2%

Cc1nc(-c2cc3c(ccc4ccccc43)oc2=O)cs1
inactive: [1] 21.5% | [2] -8.85% | [3] -4.45% | [4] 25.8% | [5] -4.4% | [6] -21.5%

CC(C)CC(C)Cc1ccncc1 (configuration not stated)
inactive: [1] 0.4% | [2] 1.65% | [3] 24.8% | [4] 11.8% | [5] -1.65% | [6] -5%

Cc1ccc([N+](=O)[O-])cc1NC(=O)N(C)Cc1ccc(Cl)cc1
inactive: [1] 5.5% | [2] 24.2% | [3] -12.2% | [4] -5.35% | [5] -5.4% | [6] -8.9%

CCCCSC1=NCCN1
inactive: [1] 14.8% | [2] 9.15% | [3] -3.9% | [4] 5.5% | [5] 5.25% | [6] 10.5%

CC(C)(C)c1ccc(OC(=S)Nc2ccccc2)cc1
inactive: [1] -32.8% | [2] -6.25% | [3] -17.4% | [4] -17.2% | [5] -13.6% | [6] 2.5%

O=C1CSC2=NC3=C(COC/C3=C\c3ccc(F)cc3)C(c3ccc(F)cc3)N12 (configuration not stated)
inactive: [1] 16.6% | [2] 28.3% | [3] 41.9% | [4] 21.2% | [5] 30.1% | [6] 31.2%

CC(=O)N=c1ccc2nc(N)nn(O)c-2c1
inactive: [1] 9.5% | [2] 0.05% | [3] -10.4% | [4] -4.95% | [5] -33.6% | [6] -26.6%

COc1ccc(N2C(=O)C3c4[nH]c5ccccc5c4C4CC(C)(C)CC(C)(C)C4C3C2=O)cc1 (configuration not stated)
inactive: [1] 35.9% | [2] 10.7% | [3] 13.3% | [4] -13.1% | [5] 33.1% | [6] 8.65%

Cc1cc2nccnc2cc1C
inactive: [1] -48.8% | [2] -65.8% | [3] -31.4% | [4] -3.4% | [5] -65.5% | [6] -23.2%

COc1ccc(C(O)/C(=C/n2ccnc2)c2ccccc2)cc1OC (configuration not stated)
inactive: [1] -23.8% | [2] -17.8% | [3] -15.6% | [4] -5.85% | [5] -7.65% | [6] -25.2%

N#C/C(=C/NC(=S)N=Nc1c(O)[nH]c2ccccc12)C(N)=O
inactive: [1] -33.7% | [2] -51.7% | [3] -19.8% | [4] -6.6% | [5] -0.9% | [6] -18.9%

COC(=O)c1cc(OC)c2cccnc2c1Nc1ccccc1
inactive: [1] -7.75% | [2] 12.2% | [3] 9.25% | [4] 0.6% | [5] 11.1% | [6] -6.8%

Nc1cc(Cl)c([N+](=O)[O-])cc1O
inactive: [1] 6.2% | [2] 18.4% | [3] 5.55% | [4] -66.2% | [5] 5.05% | [6] -12%

C/C(=N/NC(=S)N1CCCCC1)c1ccccc1O
inactive: [1] -17.4% | [2] -41.7% | [3] 1.55% | [4] 4.4% | [5] -10.6% | [6] -5.75%

O=C(O)c1c[nH]c2c(ccc3[nH]cc(C(=O)O)c(=O)c32)c1=O
inactive: [1] -14.1% | [2] -36.4% | [3] -33.2% | [4] -32.2% | [5] -40.7% | [6] -13.6%

COc1ccc([N+](=O)[O-])cc1N=NN(C)C
inactive: [1] -1.9% | [2] -11.7% | [3] -10.8% | [4] -6.3% | [5] -5.8% | [6] -8.45%

O=C(NCCCl)NCC1CCCCO1 (configuration not stated)
inactive: [1] -2.8% | [2] 7% | [3] 0.2% | [4] -76.3% | [5] -3.9% | [6] -12%

N#Cc1c2ccccc2c(C#N)c2ccccc12
inactive: [1] -4.5% | [2] -8.15% | [3] 1.9% | [4] -25.7% | [5] 1.3% | [6] -12.3%

Cc1ccc(NC(Nc2ccc(C)c(Cl)c2)C(Cl)(Cl)Cl)cc1Cl
inactive: [1] 9.65% | [2] -24% | [3] -5.7% | [4] -7.7% | [5] 5.75% | [6] -15.3%

CC(C)(C)N(OC(=O)c1ccccc1)C(=O)c1ccccc1
inactive: [1] 3.25% | [2] 4.35% | [3] 0.4% | [4] 5.45% | [5] 0.6% | [6] 14.4%

CC(=O)NCCc1ccc(C(=O)O)cc1
inactive: [1] -17% | [2] -1% | [3] 2.2% | [4] -34.2% | [5] -11.4% | [6] 3.65%
